High-throughput results from PubChem.
Shown are actives, neighbours in structure and some others; about 1.6% of the full set was active somewhere.
gsp antag = antagonists of gsp mutant (McCune-Albright syndrome); 0.4% of 340,000 active; AID 624288; gsp-mutant cells, cAMP HTRF, 30 min; Potency, µM (titrated, usually from 76.9 µM), actives largely listed as inhibitors; calls by dose curve; cell line not stated here;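 note: intracellular cAMP measured with PDE inhibitor Ro 20-1724 present during compound exposure; nearly all actives have a fitted effect of over 65% in size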
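Measurement of cellular cAMP by homogeneous time-resolved fluorescence following a 30 min compound exposure at 37C. The PDE inhibitor […] was present throughout; the assay buffer was DPBS with 0.05% BSA and 0.005% Tween 20.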
12-LOX inh = ALOX12 (human) lipoxygenase inhibition; P18054; 1.1% of 580,000 active; Potency, µM (doses to about 108 µM), usual class: inhibitors; purified 12hLO, xylenol orange hydroperoxide absorbance
Target sequence (P18054 whole entry, looked up): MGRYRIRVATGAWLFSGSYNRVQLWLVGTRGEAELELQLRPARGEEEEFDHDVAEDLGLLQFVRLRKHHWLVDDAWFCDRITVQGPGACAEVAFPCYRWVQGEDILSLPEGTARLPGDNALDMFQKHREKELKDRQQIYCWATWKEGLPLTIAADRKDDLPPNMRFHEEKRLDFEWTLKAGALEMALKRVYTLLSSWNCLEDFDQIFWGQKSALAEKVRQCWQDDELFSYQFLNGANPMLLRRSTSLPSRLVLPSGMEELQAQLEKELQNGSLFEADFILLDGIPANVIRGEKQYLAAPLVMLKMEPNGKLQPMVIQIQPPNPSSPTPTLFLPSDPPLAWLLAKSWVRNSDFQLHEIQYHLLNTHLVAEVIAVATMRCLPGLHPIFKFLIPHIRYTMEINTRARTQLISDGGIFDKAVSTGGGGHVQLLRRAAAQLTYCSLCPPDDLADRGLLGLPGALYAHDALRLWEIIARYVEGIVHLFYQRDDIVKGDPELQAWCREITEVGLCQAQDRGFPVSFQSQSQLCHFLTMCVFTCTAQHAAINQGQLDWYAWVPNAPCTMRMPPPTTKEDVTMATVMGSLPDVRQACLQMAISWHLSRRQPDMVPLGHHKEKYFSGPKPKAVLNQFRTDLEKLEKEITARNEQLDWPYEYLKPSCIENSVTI
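Purified human 12hLO (150 nM final) in 25 mM Hepes, 0.01% Triton X-100, pH 7.0 was preincubated 15 min at room temperature with compound. Then 40 uM arachidonic acid was added, 30 min. Hydroperoxide was read by Fe-XO absorbance ratio 573/405 nm.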
FUS yeast rescue = FUS proteinopathy suppression in yeast | S. cerevisiae FUS-expressing, growth rescue, OD600, 24 h | Potency, µM (top dose mostly 76.6 µM), most hits filed as activators | 0.24% of 390,000 active | AID 1347120; note: nearly all actives have a fitted effect of over 55% in size
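Galactose (2%) drives FUS expression in yeast precultured in raffinose; seeding density OD 0.005. Test compounds incubated 24hr at 30C and 99% humidity before absorbance at 600 nm was measured.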
gsp ag = agonists of gsp mutant (McCune-Albright syndrome) | gsp mutant cells, cAMP HTRF, 30 min | AID 624287 | Potency, µM (series often up to 76.9 µM), actives largely listed as activators | 0.13% of 340,000 active; active = well fitted activation curve with a large enough effect; inconclusive = small, poorly fitted or top-dose-only effect, or another doubt; inactive = no such curve, though single readings can be large or run the other way; cell line not stated here;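 note: phosphodiesterase inhibitor Ro 20-1724 added with compounds to block cAMP breakdown; nearly all actives have a fitted effect of over 60% in size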
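Cells stably selected in G418 were plated at 2000/well, grown 16-24 hr, then given compounds in DMSO with the PDE inhibitor […] (300 uM solution added) for 30 min at 37C; cAMP was read by HTRF.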
Mito fusion act = mitochondrial division inhibition or fusion activation | S. cerevisiae fusion-defective mutant growth rescue, CellTiterGlo 48 h | Potency, µM (titrated, usually from 46.1 µM), most hits filed as activators | 0.23% of 320,000 active | AID 485298; note: nearly all actives have a fitted effect of over 45% in size
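Growth-rescue viability read-out: after 48 h at the non-permissive 37C in glycerol/ethanol YPEG, yeast mitochondrial fusion mutants are measured by CellTiterGlo luminescence; compounds (23 nl pinned per well) restoring growth score as division inhibitors or fusion activators.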
Numbers stand for hits; 0 = inactive; ? = inconclusive; - = no result shown; [ ] = remark or other dose. Unless noted, calls come from the whole dose curve; as a rule, active = well fitted curve in the direction sought with a large enough effect; inconclusive = small, poorly fitted or top-dose-only effect, or another doubt; inactive = no such curve, though single readings can be large; an effect the other way counts as inactive or inconclusive.

SMILES	gsp antag	12-LOX inh	FUS yeast rescue	gsp ag	Mito fusion act
Cc1cc(Cl)ccc1-c1nc(NCc2ccccc2)nc2ccsc12	-	40µM	0	-	-
CCOc1ccc(-c2c(C(=O)N/N=C/c3c[nH]c4ccccc34)nnn2-c2nonc2N)cc1	25.1µM	0	0	?	0
CCN(CC(=O)NCc1cccs1)C(=O)CCC(=O)c1ccc(F)cc1	0	0	0	0	0
Cc1cccc(C(=O)NC(=S)NCc2ccccc2)c1	0	?	0	0[15.4 µM]	-
C=CCNC(=S)NC(=O)c1ccc(C)c(Br)c1	0	35µM	0	0	0
CC1CCC(C)[S+]1c1cc(O)ccc1O (stereo not given)	-	10µM	-	-	-
CCOC(=O)c1c(NC(=O)C2=C(C)NC(=S)NC2c2ccc(F)cc2F)sc(C)c1C (stereo not given)	0	39.8µM	0	0	?
Cc1nc2cc(NS(=O)(=O)c3c(C)c(C)cc(C)c3C)ccc2s1	?	?	?	0	35.5µM
CCOc1ccc(CCN2C(=O)C(=O)N([C@@H](Cc3ccccc3)CN3CCC[C@H]3CN3C(=O)C(=O)NC[C@@H]3Cc3ccccc3)C[C@@H]2Cc2ccc(O)cc2)cc1	-	0	15.8µM	-	-
CN(C)CCCN(C(=O)c1ccc2c(c1)OCCO2)c1nc2ccc(Cl)cc2s1	-	45µM	-	-	0
CC(=O)n1cc([C@@H]2C=C(C(=O)N3CCN(Cc4ccc5c(c4)OCO5)CC3)O[C@H](OCCCCO)C2)c2ccccc21	0	0	0	-	0
Cc1scc(C(=O)N/N=C/c2ccc(Cl)s2)c1C	0	0	0	0	13µM
CCCCCCCCN1C(=O)[C@@H](CC(=O)N2CCCC2)C[C@@]2(C(=O)OC)C1=C[C@H](C(C)C)O[C@@H]2C1CC1	-	-	12.6µM	-	-
O=C1Nc2ccccc2N=C(c2ccccc2)C1Br (stereo not given)	0	40µM	0	0	0
CCN(CC)S(=O)(=O)c1cccc(NC(=O)COc2ncnc3sccc23)c1	0	0	?	25.1µM	0
CC(=O)c1cccc(NC(=S)NCCc2ccc(Cl)cc2)c1	0	?	0	0[15.4 µM]	0
CCOC(=O)[C@@H]1[C@H]2COc3ccc(Br)cc3[C@H]2N2C(=O)N(c3ccc(C)cc3)C(=O)[C@]12C	0	0	22µM	0	0
Cc1nc([C@@H]2CN(S(=O)(=O)C(C)C)C[C@H]2C(N)=O)n[nH]1	-	50.1µM	-	-	-
CC1Nc2ncnc(N3CCN(c4ccccc4)CC3)c2N(Cc2ccccc2)C1=O (stereo not given)	0	0	0	0	0
CCCCCCC(=O)N(O)C1CC(=O)N(c2ccc(Cl)cc2)C1=O (stereo not given)	0	1.26µM	0	0[15.4 µM]	0
CCCNC(=O)NCC12CC3CC(CC(C3)C1)C2	-	0	-	-	-
CCN1CC(c2nc(-c3ccc(-n4nc(C)cc4N)cc3)no2)CCC1=O (stereo not given)	-	0	-	-	-
Cc1sc2ncnc(N3CCC(C(=O)NNC(=O)COc4ccc(Br)cc4)CC3)c2c1C	32µM	0	?	0[15.4 µM]	0
CC(C)(C)NC(=O)NC(=O)COC(=O)c1cc(-c2cccs2)nc2ccccc12	-	0	-	-	-
Cc1cc(Br)ccc1NC(=O)CN(C)C(=O)C1CCN(c2ncnc3sc(C)c(C)c23)CC1	32µM	0	?	0	-
SMILES	gsp antag	12-LOX inh	FUS yeast rescue	gsp ag	Mito fusion act
COCCN1C(=O)c2ccccc2C(C(=O)Nc2nc(C)c(C)s2)C12CCCC2 (stereo not given)	-	0	-	-	-
Cc1nnc(N2C(=O)C(=O)/C(=C(/O)c3ccc4c(c3)CC(C)O4)C2c2ccccc2F)s1 (stereo not given)	0	0	0	20µM	0
CC(Oc1ccc(F)cc1)C(=O)NC1(C#N)CCCCC1 (stereo not given)	-	0	-	-	-
CN(C)CC1(O)CCCN(Cc2ccc(Oc3ccc(Cl)cc3)cc2)C1 (stereo not given)	-	0	-	-	-
COCCCNc1nc2c(S(=O)(=O)c3ccccc3)nnn2c2ccccc12	-	0[6.33 µM]	-	-	-
Cc1ccc(C(=O)NC(=S)/C=C2\N(C)c3ccccc3C2(C)C)cc1	0	10µM	0	0	0
Cc1ccc2c(c1)c1c(n2CC(O)CNC2CCCCC2)CCCC1 (stereo not given)	0	28µM	0	0	0
Cc1nc(NC(C)C)sc1C(=O)NCC(C)C	-	0	-	-	-
COC(=O)c1cccc(N2CCCC2=O)c1	0	0	0	0	0
CCCNC(=O)NCCN(C)C	-	0	-	-	-
CCN1/C(=C/c2ccc3cc(C)ccc3[n+]2CC)Sc2ccccc21	0	45µM	0	?	0
C=CCNC(=O)c1cc(-c2ccccn2)nc2ccccc12	-	0	-	-	-
COc1cccc(OC)c1C(=O)Nc1c(NC2CCCC2)c2ccccc2oc1=O	-	0	-	-	-
O=C(CSCC(=O)Nc1nc(-c2ccc3c(c2)OCO3)cs1)Nc1nccs1	32µM	0	0	0	0
COc1cccc(NC(=O)C(=O)c2c(C)n(C)c3ccccc23)c1	-	0	-	-	-
Cc1ccc(CN(CC(O)COc2cccc3[nH]cc(C)c23)C(C)(C)C)cc1 (stereo not given)	0	?	0	0	5.6µM
CCOc1ccc(-c2nc(Cn3nnc(C(=O)Nc4ccccc4F)c3N)c(C)o2)cc1	-	0	-	-	-
COc1ccc(C(=O)CSc2nnc(Cn3cnc4ccccc43)o2)cc1	40µM	0	0	0	0
O=C1CC(c2ccccc2)N(C(=O)Cc2cccc(F)c2)CCCCCCN1 (stereo not given)	-	0	-	-	-
CC(=O)Nc1ccc2[nH]cc(C(C(=O)O)N3CCN(c4nc5c(cc4C#N)CCCC5)CC3)c2c1 (stereo not given)	-	0	-	-	-
O=C(OCc1ccc(Br)cc1)c1cnccn1	-	0	-	-	-
CCCn1c(N)c(C(=O)COC(=O)COc2ccc(Cl)c(C)c2)c(=O)n(C)c1=O	0	0	0	0[15.4 µM]	0
COc1ccc(-c2cnc3c(NC=O)cc(-c4ccoc4)cn23)cc1OC	-	5.01µM	?	-	-
CC1(c2ccccc2)N(Cc2ccccc2)C(=O)OC12CCN(Cc1c[nH]c3ccccc13)CC2 (stereo not given)	-	45µM	-	-	-
CC[n+]1ccccc1/C=C/Nc1ccccc1	0	?	0	0	0
SMILES	gsp antag	12-LOX inh	FUS yeast rescue	gsp ag	Mito fusion act
S=C(Nc1ccc(Cl)cc1Cl)Nc1ccccc1Oc1ccccc1	0	-	0	0	0
O=C(NC1CC1)C(Sc1ccc(Cl)cc1)c1ccccc1 (stereo not given)	-	0	-	-	-
COc1ccc2c(=O)c(-c3ccccc3)coc2c1C	-	32µM	-	-	-
O=C(CSc1ncnc2ccccc12)Nc1cc(S(=O)(=O)N2CCCCC2)ccc1Cl	0	0	-	3.2µM	?
COc1ccc([C@H]2CC(=O)C=C(c3ccc(O)cc3)C2)cc1OC	0	0	0	-	0
COc1cc(OC)cc(C(=O)Nc2cc3c(cc2N2CCCCC2)n(C)c(=O)n3C)c1	-	0	0	-	-
CC1=C(C(=O)Nc2ccc(F)c(F)c2)C(c2ccccc2F)NC(=S)N1 (stereo not given)	-	0	-	-	-
